Assay outcomes: PubChem BioAssay, several laboratories
The list is not random: actives were taken first. Their share in the collection is about 4.4%.
tim10-1 inh = growth inhibitors of tim10-1 mutant yeast, primary screen, luminescence, uHTS; S. cerevisiae tim10-1 ts strain growth, BacTiter-Glo, 24 h; inhibition, % at 20 µM; 330,000 compounds, 2.2% hits;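 active means inhibition of at least 40%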;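 further: mutant grown at 25 °C; 0% = DMSO wells with yeast and 100% = wells holding no yeast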
TIM10 inh = growth inhibitors of isogenic TIM10 control yeast, primary screen, counter-screen for tim10-1 yeast inhibitor project, luminescence, uHTS | S. cerevisiae TIM10 strain growth, BacTiter-Glo luminescence, 24 h | AID 463195, 2010 | 330,000 compounds, 1.4% hits | inhibition, % at 10 µM;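 active means inhibition of 40% or more at the single tested concentration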;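 further: wild-type TIM10 isogenic control strain grown at permissive 25 °C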
PfHsp90 yeast 2 = growth inhibition of PfHsp90-expressing yeast, primary screen, antimalarial PfHsp90 inhibitor project, S. cerevisiae, BacTiter-Glo luminescence, single point, set 2. BacTiter-Glo ATP, 48 h; yeast lacking PDR1 and PDR3 efflux regulators. inhibition, % at 9.4 µM. 310,000 compounds, 0.32% hits;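 active means every replicate shows inhibition above about 80%, whatever the replicate mean, limit read from the data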;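 further: 0% = DMSO neutral controls and 100% = 20 µM radicicol positive controls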
Mot1-301 SUMO = yeast Mot1-301 growth rescue at high temperature, primary screen, SUMOylation pathway inhibitor project, S. cerevisiae, ATP luminescence, 38.5C | 320,000 compounds, 1% hits | S. cerevisiae Mot1-301 growth rescue; percent above DMSO median, 100 means doubled | growth rescue, % at 18.8 µM | AID 2716, 2010;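 active means every valid replicate shows activation above 250% relative to neutral control wells; inactive means the rest, any valid replicate at or below 250%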;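 further: OY570 slx delta 5 strain wells were the positive control but not used for scaling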
tim23-1 inh = growth inhibitors of tim23-1 mutant yeast, primary screen, luminescence, uHTS. S. cerevisiae tim23-1 growth, BacTiter-Glo luminescence, 24 h. inhibition, % at 20 µM. 330,000 compounds, 1.3% hits. AID 463212, 2010;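 active means growth inhibition of the mutant yeast at or above 50%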;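 further: temperature-sensitive mutant grown at 25 °C; plate controls were DMSO-treated mutant yeast for no effect and medium wells lacking yeast for full effect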
tim10-1 confirm = growth inhibitors of tim10-1 mutant yeast, confirmation, single concentration, luminescence, S. cerevisiae; shares compounds with tim10-1 inh; S. cerevisiae tim10-1 ts strain growth, BacTiter-Glo, 24 h; inhibition, % at 20 µM; 7,400 compounds, 56% hits; AID 463213, 2010;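 active means inhibition of yeast growth at or above a set limit in either of two repeat tests at 20 µM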;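 further: tim10-1 mutant grown at permissive 25 °C to find synthetic lethal compounds; 0% = DMSO yeast wells and 100% = medium wells without yeast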
TIM10 conf = growth inhibitors of wild-type TIM10 yeast, confirmation, counter-screen for tim10-1 synthetic lethality project, single concentration, luminescence, S. cerevisiae; shares compounds with TIM10 inh; S. cerevisiae tim10 strain growth, BacTiter-Glo luminescence, 24 h; inhibition, % at 10 µM; 4,600 compounds, 63% hits;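 active means inhibition of yeast growth at or above a set limit in either of two replicates at 10 µM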;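 further: this counterscreen used the strain with wild-type TIM10; 0% = yeast with DMSO and 100% = medium wells lacking yeast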
tim23-1 conf = tim23-1 mutant yeast growth inhibitors, confirmation, luminescence, single concentration. AID 463218, 2010. shares compounds with tim23-1 inh. S. cerevisiae tim23-1 growth, BacTiter-Glo luminescence, 24 h. inhibition, % at 20 µM. 4,400 compounds, 83% hits;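 active means inhibition above about 39% in either of two replicate wells at 20 µM, limit read from the data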;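 further: temperature-sensitive tim23-1 mutant grown at 25 °C; 0% = DMSO wells with yeast and 100% = medium wells without yeast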
The depositor's hits bear a star; i = inactive; / = not tested or not shown.

SMILES	tim10-1 inh	TIM10 inh	PfHsp90 yeast 2	Mot1-301 SUMO	tim23-1 inh	tim10-1 confirm	TIM10 conf	tim23-1 conf
Cc1cc(C)c2cc(C=O)c(Cl)nc2c1	45*	51*	-7	8	67*	40*	32*	78*
Cn1nnc(NC(=S)NC(=O)c2cccc3ccccc23)n1	53*	8	-6	-10	57*	2	/	30
O=C(OCn1ncc(Cl)c(Cl)c1=O)c1ccc(F)cc1	66*	59*	/	-1	75*	61*	54*	85*
N#CC(c1cccc(Cl)c1)c1ccc2c(C(F)(F)F)cc(C(F)(F)F)nc2n1 (stereo unspecified)	88*	75*	16	-16	79*	70*	65*	72*
N=C1C=CC(=C(c2ccc(N)cc2)c2ccc(N)cc2)C=C1	/	/	64	/	/	/	/	/
C=CC(COCc1ccccc1)N(C(=O)OC(C)(C)C)S(=O)(=O)c1ccccc1Br (stereo unspecified)	8	-13	11	137	8	/	/	/
Cc1cccc(Nc2nc(-c3ccc(O)cc3O)cs2)n1	43*	33	-73	14	87*	38*	/	72*
COc1ccc(C(=O)C2CCN(S(=O)(=O)c3ccc4c(c3)OCCO4)CC2)cc1	56*	68*	-14	-18	60*	57*	61*	46*
CC1CCc2sc3nc(NCc4ccco4)n4ncnc4c3c2C1 (stereo unspecified)	41*	18	-2	-12	51*	35*	/	56*
CC1CCN(c2nnc(-c3ccccc3)c3ccccc23)CC1	41*	12	-20	128	69*	0	/	34
N#Cc1ccc(OCC(=O)Nc2ccc(N3CCCC3)cc2)cc1	8	3	-15	-1	17	/	/	/
CCOC(=O)c1ccc(NC(=O)c2ccccc2)cc1	13	18	-1	-2	15	/	/	/
O=C(NCCc1ccncc1)Nc1cccc(Cl)c1	11	14	8	54	6	/	/	/
CN(c1ccccc1)S(=O)(=O)c1ccc(C(=O)NCCc2ccc(F)cc2)cc1	16	-12	-3	-2	28	/	/	/
COc1ccc(C(=O)O/N=C(\N)c2cccc(C)c2)cc1OC	51*	46*	4	233	53*	52*	54*	71*
Oc1c(Br)cc(C2N=C(c3ccccc3)NO2)cc1Br (stereo unspecified)	44*	33	-3	5	67*	58*	/	68*
O=[N+]([O-])c1cccc(NC(=S)N2CCc3ccccc32)c1	43*	25	-11	0	51*	32*	/	49*
N/C(Cc1ccc(Cl)cc1Cl)=N\OC(=O)c1ccccc1F	63*	81*	4	141	65*	14	88*	53*
COc1ccccc1C(=O)O/N=C(\N)c1ccc(Cl)cc1	50*	36	7	1	64*	45*	/	54*
COc1cc(C)c(Br)cc1S(=O)(=O)NCc1ccncc1	4	-9	-5	-10	0	/	/	/
Cc1ccc(-c2nc3ncccc3o2)cc1NC(=O)c1ccc([N+](=O)[O-])o1	74*	83*	-31	-1	84*	82*	85*	6
CCNc1ccc2noc3c2c1C(=O)c1ccccc1-3	56*	29	-8	0	60*	44*	/	49*
CC(C)CN(CC(C)C)C(=O)CN1C(=O)NC2(CCCc3ccccc32)C1=O (stereo unspecified)	16	9	9	-4	5	/	/	/
COc1ccc(CCNC(=O)c2ccc(NC(=O)CC3SC(N4CCCC4)=NC3=O)cc2)cc1 (stereo unspecified)	7	2	/	27	0	/	/	/
Cc1cc(C)c2c(c1)/C(=C/C(=O)c1ccc(Br)s1)C(=O)N2	78*	76*	-22	-20	74*	69*	66*	70*
SMILES	tim10-1 inh	TIM10 inh	PfHsp90 yeast 2	Mot1-301 SUMO	tim23-1 inh	tim10-1 confirm	TIM10 conf	tim23-1 conf
CC(=O)c1c(O)c2cccc3c2n(c1=O)CCC3	41*	17	-2	216	54*	30*	/	52*
CCN(c1ccc(OC)cc1)S(=O)(=O)c1csc(C(=O)N2CCCC2)c1	24	-24	7	-2	17	/	/	/
CCOc1ncccc1C(=O)OCC(=O)N(CC(C)C)c1c(N)n(Cc2ccccc2)c(=O)[nH]c1=O	2	-1	-35	2	19	/	/	/
COc1cc(OC)cc(-c2nc3ccccc3c(=O)o2)c1	6	1	1	/	2	/	/	/
N/C(Cc1ccccc1)=N\OC(=O)c1cccc2ccccc12	77*	85*	-8	6	68*	57*	91*	50*
COc1ccc(C2CC(c3cccs3)=NN2C(=O)CCl)cc1OC (stereo unspecified)	-8	15	15	69	34	/	/	/
O=C(NNC(=O)c1ccc([N+](=O)[O-])o1)c1ccccc1	-3	-3	14	5	8	/	/	/
Nc1nonc1-n1nnc(C(=O)N/N=C/c2ccc(OCc3ccccc3F)cc2)c1CNc1ccccc1	0	12	2	-9	-4	/	/	/
O=C(Nc1ccccc1)NN1CC(=O)N(c2ccc(Cl)cc2)CC1=O	0	8	20	-2	5	/	/	/
C/C(=N\OC(=O)Nc1ccc(Cl)cc1)c1ccc(F)c(F)c1	51*	14	-15	17	57*	54*	/	59*
Cc1ccc(-c2csc(N)n2)cc1	/	/	-15	/	/	/	/	/
CC(=O)c1cccc(NC(=S)NCCC2=CCCCC2)c1	40	27	-20	-18	21	28	/	/
COc1ccccc1C/C(N)=N/OC(=O)COc1cccc2ccccc12	58*	74*	/	4	65*	64*	62*	73*
Oc1c(I)cc(Cl)c2cccnc12	67*	56*	111*	83	70*	56*	70*	73*
